Source: PubChem
Hits are enriched below; roughly 1.6% of the tested compounds scored in any of these assays.
KCNQ2 block – rat KCNQ2 potassium channel inhibitors, primary screen, cell-based, CHO-K1, FluxOR thallium flux, B-score | B-score at 10 µM | AID 2156, 2009 | 20 min; stronger effect = lower value | 310,000 compounds, 1.1% hits | Potassium voltage-gated channel subfamily KQT member 2 (Rattus norvegicus), O88943;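 active = fluorescence ratio B-score at most minus 3 library SDs, with starting brightness B-score within 2 library SDs, cut at about -5.5 in these data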
KCNQ2 enhance – potentiators of rat KCNQ2 potassium channel. CHO-K1 KCNQ2, FluxOR thallium flux fluorescence; stronger effect = higher value. B-score at 10 µM. 310,000 compounds, 0.54% hits. Potassium voltage-gated channel subfamily KQT member 2 (Rattus norvegicus), O88943;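 active = fluorescence ratio B-score at least 3 SD of library B-scores, with initial fluorescence B-score within 3 of them, cut at about 5.3 in these data; same plate scores as AID 2156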;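 also: B-score of peak minus minimum over baseline fluorescence ratio after K+ and Tl+ stimulus; positive B-score means potentiation of KCNQ2 with more thallium influx and brighter signal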
Kir21 confirm – mouse Kir2.1 channel blockers, retest, confirmation, cell-based, FluxOR thallium flux, duplicate; shares compounds with KCNQ2 enhance; Kir2.1-expressing cells, FluxOR thallium flux fluorescence; stronger effect = lower value; Tl flux remaining, % of negative control (stronger effect = lower value), % at 10 µM; 2,300 compounds, 41% hits; AID 2032, 2009;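 active = Primary-screen hit whose thallium flux fell at least 3 control SD below untreated wells in both duplicates, with normal baseline fluorescence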;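 also: 0% = blank wells without stimulus and 100% = stimulated no-compound controls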
HEK293 Tl flux – parental HEK293 activity in Kir2.1 inhibitor counter-screen. AID 2105. 2,300 compounds, 19% hits. parental HEK293 cells, FluxOR thallium flux fluorescence; 0% = unstimulated blank wells. FluxOR signal as % of negative control (100 = no effect), % at 10 µM. shares compounds with KCNQ2 enhance;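 active = dye signal at least 3 control SD above or below untreated wells in both duplicates, raw fluorescence within 3, either direction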;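 also: percent is based on the flux ratio of peak minus minimum fluorescence over baseline F0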
CHO-K1 Tl ctr – nonspecific thallium flux increase in parental CHO-K1, confirmation, counter-screen for KCNQ2 potentiator project, cell-based, FluxOR thallium flux, duplicate. activity increase over 3SD of controls, % at 10 µM. AID 2282, 2010. shares compounds with KCNQ2 enhance. 1,200 compounds, 43% hits. parental CHO-K1 cells, FluxOR thallium flux fluorescence; zero = vehicle mean+3SD, 100% = vehicle-minus-blank window;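 active = signal rise of at least 3 SD above the untreated control mean, in both duplicate wells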;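 also: counter screen of KCNQ2 potentiator hits so any rise reflects channel-independent effects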
KCNQ1 pot spec – human KCNQ1 channel potentiation off-target, confirmation, selectivity assay for KCNQ2 potentiator project, cell-based, CHO, FluxOR thallium flux | CHO KCNQ1 stable, FluxOR thallium flux fluorescence; beyond 3SD, as % of vehicle-control signal | activation over 3SD threshold, % at 10 µM | shares compounds with KCNQ2 enhance | 1,200 compounds, 28% hits;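 active = fluorescence ratio rise of at least 3 SD of vehicle wells above their mean, in both replicate wells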;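 also: 0% = vehicle mean plus 3 SD and 100% = vehicle minus unstimulated blank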
KCNQ2 pot confirm – rat KCNQ2 channel potentiators, confirmation, cell-based, CHO, FluxOR thallium flux, duplicate. shares compounds with KCNQ2 enhance. CHO-KCNQ2 cells, FluxOR thallium flux fluorescence. potentiation, less the hit threshold, % at 10 µM. 1,200 compounds, 68% hits. AID 2287, 2010;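 active = fluorescence ratio rising 3 SD or more over the vehicle control mean in both replicates, plus primary screen hit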;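 also: peak minus minimum thallium fluorescence divided by baseline after K/Tl stimulus; 0% = vehicle mean plus 3 SD and 100% = vehicle minus unstimulated blank difference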
Kir2-1 sel – mouse Kir2.1 channel activation off-target, confirmation, selectivity assay for KCNQ2 potentiator project, cell-based, HEK293, FluxOR thallium flux | 1,200 compounds, 2% hits | shares compounds with KCNQ2 enhance | HEK293 Kir2.1, FluxOR thallium flux fluorescence | activity over 3SD threshold, % at 10 µM;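 active = fluorescence ratio rise of at least 3 SD above the vehicle-control mean, seen in both replicates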;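 also: 0% = vehicle mean plus 3 SD and 100% = vehicle minus no-stimulus blank window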
KCNQ2 W236L pot – potentiators of retigabine-insensitive KCNQ2 W236L, mechanism study for KCNQ2 potentiator project, cell-based, rat KCNQ2 W236L, CHO, automated patch clamp; automated patch clamp current; 940 compounds, 10% hits; shares compounds with KCNQ2 enhance; AID 2558, 2010; current increase over 3SD of negative controls (%), stronger effect = higher value, % at 25 µM;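 active = current increase at least 3 SD of the untreated controls above them in both duplicate recordings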
An asterisk follows results filed as active; i = inactive; nt = not tested or not shown.

SMILES | KCNQ2 block | KCNQ2 enhance | Kir21 confirm | HEK293 Tl flux | others
CCc1nnc(NC(=O)Cn2nc(-c3ccccc3OC)ccc2=O)s1 | i | 1.7 | nt | nt
O=C(c1cc(Cl)ccc1Cl)N1CCN(c2ccccn2)CC1 | i | nt | nt | nt
CN(Cc1ccccc1)S(=O)(=O)c1ccc(N2CCOCC2)nc1 | i | 0.07 | nt | nt
CCC1(C)Cc2ccccc2-c2nc(NN)[nH]c(=O)c21 (stereo not given) | i | nt | nt | nt
COc1ccc(C(=O)NCc2nnc(SCC(=O)N3CCCC3)o2)cc1 | i | nt | nt | nt
CCOC(=O)COc1ccccc1C1Nc2ccccc2C(=O)N1c1cccc(Cl)c1 (stereo not given) | i | nt | nt | nt
NC(=O)C1=C[C@@H](C2CCCCC2)C[C@@H](OCc2ccc(CO)cc2)O1 | i | 0.75 | 52%* | i
COc1ccc(CCNCc2c(OC)ccc3ccccc23)cc1OC | i | 0.43 | nt | nt
Cc1ccc(-n2nnnc2-c2ccccc2)cc1 | i | nt | nt | nt
O=C(NNC1=C(C(=O)C(F)(F)F)CCC1)c1cccc(Cl)c1 | i | 4.8 | nt | nt
Cc1ccccc1NC1=C/C(=N\S(=O)(=O)c2ccc(C(=O)O)cc2)c2ccccc2C1=O | i | 7.2* | i | i | CHO-K1 Tl ctr=-10;KCNQ1 pot spec=-14;KCNQ2 pot confirm=8.9*;Kir2-1 sel=-6;KCNQ2 W236L pot=16%*
CCn1c(Sc2ccc(N)cc2Cl)nc2ccccc21 | i | nt | 76%* | i
O=C(O)c1cc(NN=Nc2ccc(Br)cc2)cc([N+](=O)[O-])c1 | i | 7.4* | i | i | CHO-K1 Tl ctr=-2;KCNQ1 pot spec=33*;KCNQ2 pot confirm=16*;Kir2-1 sel=-38;KCNQ2 W236L pot=i
CCN(CC)C(=O)Oc1ccc(Cl)c2cccnc12 | i | nt | nt | nt
COc1ccc(NC(=O)NC2CCCc3ccccc32)cc1 (stereo not given) | i | nt | nt | nt
Cc1ccc(Cl)c(OCC(=O)NCC(c2cccs2)N2CCOCC2)c1 (stereo not given) | i | nt | 64%* | i
CCN(CC)S(=O)(=O)c1cc(C)ccc1NC(=S)Nc1cccnc1 | i | nt | nt | nt
COc1ccc(NC(=O)C2CC3CCC2C3)c(OC)c1 (stereo not given) | i | 9.8* | i | i | CHO-K1 Tl ctr=69*;KCNQ1 pot spec=58*;KCNQ2 pot confirm=61*;Kir2-1 sel=-18;KCNQ2 W236L pot=i
O=[N+]([O-])c1ccccc1Oc1cnc2ccccc2n1 | i | 1.1 | nt | nt
COCCn1c(C)cc(/C=C(\C#N)C(=O)OCC(=O)N(C)c2c(N)n(Cc3ccccc3)c(=O)[nH]c2=O)c1C | i | 0.81 | nt | nt
Cc1nnc(NC(=O)c2nc(S(=O)(=O)Cc3ccccc3)ncc2Cl)s1 | i | 14* | i | i | CHO-K1 Tl ctr=3.1*;KCNQ1 pot spec=46*;KCNQ2 pot confirm=58*;Kir2-1 sel=-29;KCNQ2 W236L pot=23%*
O=C(NC(=S)Nc1ccccc1)c1ccc(-c2ccccc2)cc1 | i | 0.29 | nt | nt
